Assay [1] can be described thus: Primary fluorescence-based thiol-reactive (MSTI) qHTS assay for identification of artifact compounds. (AID 1845221). Further: nearly all actives have a fitted effect of over 65% in size. Further: potency means the concentration at half of the fitted maximal effect.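 On activity change, negative = thiol reactive: series mostly up to about 54 µM; thiol-reactive compounds lower the probe fluorescence signal.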 The method, boiled down:
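Probe: MSTI 4 uM, PBS pH 7.4, 2% DMSO. Incubation 1 h, RT, light-protected. Readout fluorescence 525/598 nm.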
In general terms: qHTS replaces the single test concentration by a dilution series.

For assay [2], the system named is Nanoluciferase (engineered Oplophorus gracilirostris luciferase). In words: Primary Nanoluciferase (NLuc) qHTS assay for identification of artifact compounds. (AID 1845222).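 Further: NLuc secreted into diluted conditioned medium of S16 cells; series mostly up to about 54 µM; 0% = DMSO and -100% = no enzyme.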 In a few lines:
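S16 cell supernatant NLuc, 1:55; cpds qHTS; 15 min RT dark; Nano-Glo substrate 1:100, 5 min; luminescence; Hill fit of % inhibition.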

Assay [3] is described as follows: Primary redox qHTS assay for identification of artifact compounds. (AID 1845223).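 Further: 0% = DMSO and 100% = reference compound.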 In a few lines:
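Amplex Red (25 uM) and HRP (250 mU/mL) in HBSS, with compounds for 15 min, then 250 uM DTT for 30 min, room temperature, dark. Fluorescence 525/598 nm read; normalized to DMSO and 10 uM DA3003; Hill fit.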

Unmarked numbers belong to inactive results. Inconclusive results are not listed. The source made the active and inactive calls. The call rests on the fitted dose curve; in most records, active means well fitted curve in the direction sought with a large enough effect; inconclusive means small, poorly fitted or top-dose-only effect, or another doubt; inactive means no such curve, though single readings can be large; an effect the other way counts as inactive or inconclusive. *1 amine or outer side, *2 acyl side, *3 side chain or, on linkers, in order; H or OH if unused. Where a SMILES comes first, the peptide text is derived from it. Bridges are numbered along the chain shown (N, C = ends). X6 = O=C(CCC[*:2])[*:1]

For the compound `CO[C@@]12CC3[C@@H]([C@@H](O)[C@@H](OC(C)=O)C4[C@](C)(COC(C)=O)CCC[C@]34C)[C@@H](C)C1=CC(=O)O2` (some centres undefined), the Potency entry in assay [1] and in assay [2] was “inactive” in each case.
In the case of `C=C[C@H]1[C@H](O[C@@H]2O[C@H](CO)[C@@H](O)[C@H](O)[C@H]2O)OC=C2C(=O)OCC[C@]21O`, the Potency in assay [1] was 11.7 µM (active). The Potency entry in assay [2] is “inactive”.
For `CCOC(=O)Nc1nc2ccccc2[nH]1`, the Potency entry in assay [1], in assay [2] and in assay [3] was “inactive” each time.
As for `CC1CCC2(C)C(CC(O)C(O)C23CO3)C1(C)CCC1=CC(O)OC1=O` (centres undefined), the Potency entry in assay [1], in assay [2] and in assay [3] was “inactive” in each case.
As to `COC(=O)[C@@]1(O)C=CC[C@@H]2[C@@]3(C)C[C@@H](c4ccoc4)OC(=O)[C@H]3CC[C@]21C`, the Potency entry in assay [1], in assay [2] and in assay [3] was “inactive” throughout.
For the compound `CC[C@H](C)[C@@H]1NC(=O)[C@H](Cc2ccc(OC)cc2)NC(=O)CCCSC[C@@H](C(=O)N2CCC[C@H]2C(=O)N[C@@H](CC(C)C)C(=O)NCC(N)=O)NC(=O)[C@H](CC(N)=O)NC(=O)[C@H](CCC(N)=O)NC1=O` (Y(Me)IQNCPLG-NH2; linker N-5 via X6), the Potency result in assay [1] and in assay [2] was “inactive” each time.
In the case of `C[C@@H]1O[C@@H](O[C@H]2[C@H](O)[C@@H](C(=O)O)O[C@@H](O[C@H]3CC[C@@]4(C)C(CC[C@]5(C)C4CC=C4C6CC(C)(C)CC[C@]6(C(=O)O)CC[C@]45C)C3(C)C)[C@@H]2O[C@@H]2O[C@H](CO)[C@@H](O)[C@H](O)[C@H]2O)[C@H](O)[C@H](O)[C@H]1O` (some centres undefined), the activity change, negative = thiol reactive in assay [1] was 296% [at 11.5 µM]. Further, the activity, negative = inhibition in assay [2] is -0.245% [at 11.6 µM].
In the case of `COc1cc(C/C(=C/NC(C)=O)N(CC(=O)Cc2ccccc2)C(C)=O)cc2c1OCO2`, the Potency entry in assay [1] and in assay [2] was “inactive” in each case.
As for `COc1c(C(CC(C)C)OC(C)=O)ccc(Oc2c(O)cc(C)cc2/C=C/C(C)=O)c1C(=O)O` (centres undefined), the Potency in assay [1] was 4.62 µM (active). Moreover, in assay [2], the Potency result was “inactive”.
Turning to `C[C@H]1CN(C[C@H](Cc2ccccc2)C(=O)NCC(=O)O)CC[C@@]1(C)c1cccc(O)c1`, the Potency result in assay [1], in assay [2] and in assay [3] was “inactive” in each case.
As to `Cc1cn2c(N)c(Cl)cc(C(=O)NCC3CCN(CC(C)C)CC3)c2n1`, the Potency entry in assay [1] and in assay [2] was “inactive” each time.
Take `CO[C@H]1C=C2C(CC[C@H](O[C@@H]3O[C@H](CO)[C@@H](O)[C@@H](O)[C@H]3O)C2(C)C)[C@]2(C)CC[C@]3(C)C([C@H](C)C(O)C(C=C(C)C)O[C@@H]4O[C@H](CO)[C@@H](O)[C@@H](O)[C@H]4O)CC[C@@]3(C)C12` (some centres undefined): in assay [1], the activity change, negative = thiol reactive is 133% [at 11.5 µM]. Besides, the activity, negative = inhibition in assay [2] is 4.54% [at 11.6 µM].
For the compound `CN1C(=O)c2ccccc2-n2c(nc3ccccc3c2=O)[C@@]12O[C@H]2c1ccccc1`, the Potency result in assay [1] and in assay [2] was “inactive” each time.
As to `COC(=O)C1=COC(O[C@@H]2O[C@H](CO)[C@@H](O)[C@H](O)[C@H]2O)/C(=C\COC(=O)c2ccc(OC3OC(CO)C(O)C(O)C3O)c(OC)c2)C1CC(=O)OCCc1ccc(O)cc1` (some centres undefined), the activity change, negative = thiol reactive in assay [1] was 1.89% [at 11.5 µM]. For the same compound, the activity, negative = inhibition in assay [2] is 4.63% [at 11.6 µM].
With `C/C(=C\CO)CC/C=C(\C)C(=O)O[C@H]1[C@H](OC2OC=C(C(=O)O)C3CCC(C)(O)C23)O[C@H](CO)[C@@H](O)[C@@H]1O` (some centres undefined), the Potency in assay [1] was 11.6 µM (active). Further, the Potency entry in assay [2] and in assay [3] was “inactive” each time.
In the case of `O=C(NCC(=O)N1CC[C@H](NC2CCC(O)(c3ccc(-c4ncccn4)cn3)CC2)C1)c1cccc(C(F)(F)F)c1` (some centres undefined), the Potency entry in assay [1], in assay [2] and in assay [3] was “inactive” throughout.
Turning to `c1ccc(C(OC2CCN(CCCc3nn[nH]n3)CC2)c2ccccc2)cc1`, the Potency result in assay [1], in assay [2] and in assay [3] was “inactive” each time.
Consider `C=C1CCC[C@]2(C)C[C@]3(O)OC(=O)C(C)=C3C[C@@H]12`, for which the Potency entry in assay [1], in assay [2] and in assay [3] was “inactive” each time.
As for `OC[C@H]1O[C@@H](Oc2cc(O)cc(-c3cc4ccc(O)cc4o3)c2)[C@H](O)[C@@H](O)[C@@H]1O`, in assay [1], the Potency was 5.19 µM (active). Moreover, the Potency entry in assay [2] and in assay [3] was “inactive” in each case.
On to `C=C/C=C/[C@@H]1OC[C@H](/C=C/C=C/C)[C@H]1O`, for which the Potency result in assay [1] and in assay [2] was “inactive” each time.
In the case of `O=c1ccn([C@@H]2O[C@H](CO)[C@@H](O)[C@H]2O)c(=O)[nH]1`, the Potency result in assay [1] and in assay [2] was “inactive” each time.
`C=C1CCC2C(C)(COC3OC(COC(=O)CC(=O)O)C(O)C(O)C3O)CCCC2(C)C1CCC1=CCOC1=O` (centres undefined): the Potency entry in assay [1] and in assay [2] was “inactive” each time.
In the case of `C[C@H]1C[C@H]2[C@@H]3CCC4=CC(=O)C=C[C@]4(C)[C@@]3(F)[C@@H](O)C[C@]2(C)[C@@]1(O)C(=O)COP(=O)(O)O`, the Potency result in assay [1], in assay [2] and in assay [3] was “inactive” in each case.
For the compound `C/C(=C\CCC(C(=O)O)C1CCC2(C)C3=C(CCC12C)C1(C)CCC(=O)C(C)(C)C1CC3)C(=O)O` (centres undefined), the Potency result in assay [1] and in assay [2] was “inactive” throughout.
Regarding `CC(C)CC(=O)O[C@@H]1OC=C(CO[C@@H]2O[C@H](CO[C@@H]3O[C@H](CO)[C@@H](O)[C@H](O)[C@H]3O)[C@@H](O)[C@H](O)[C@H]2O)[C@H]2C[C@H](O)[C@@H](CO)[C@@H]12`, the Potency entry in assay [1], in assay [2] and in assay [3] was “inactive” in each case.
Consider `CC1C/C=C/C=C\CCCCC(O)C/C=C/C(=O)O1` (centres undefined), for which the Potency entry in assay [1], in assay [2] and in assay [3] was “inactive” throughout.
With `COc1ccc(C(=O)O[C@H]2CC(C)=CC[C@@]3(C)[C@@H](OC(C)=O)C[C@@](O)(C(C)C)[C@H]23)cc1`, the Potency entry in assay [1] and in assay [2] was “inactive” each time.
As to `Cn1ccnc1CCOC(c1cc2nccc(C(=O)O)c2[nH]1)c1ccccc1Cl` (centres undefined), the Potency entry in assay [1], in assay [2] and in assay [3] was “inactive” in each case.
In the case of `O=C(O)Cc1nn(Cc2nc3cc(C(F)(F)F)ccc3s2)c(=O)c2nccnc12`, the Potency entry in assay [1], in assay [2] and in assay [3] was “inactive” in each case.
In the case of `CCC(C)/C=C(C)/C=C/C1=CC2=C(Cl)C(=O)C(C)(OC(C)=O)C(=O)C2=CN1CCCC(=O)O` (centres undefined), the Potency in assay [1] is 0.367 µM (active). Further, in assay [2], the Potency result was “inactive”.
Regarding `COC1CC(OC2CCC3(C)C(=CCC4C3CCC3(C)C(C(C)O)CCC43O)C2)OC(C)C1OC1OC(C)C(OC2OC(COC3OC(COC4OC(CO)C(O)C(O)C4O)C(O)C(O)C3O)C(O)C(O)C2O)C(OC)C1O` (centres undefined), the activity change, negative = thiol reactive in assay [1] is 54% [at 11.5 µM]. Moreover, the activity, negative = inhibition in assay [2] was 4.38% [at 11.6 µM].
`CC1(C)CCCC2(C)C(CO)C3CCC2C31` (centres undefined): the Potency entry in assay [1], in assay [2] and in assay [3] was “inactive” in each case.

Values taken from PubChem BioAssay (NCATS).
